{
  "source": "PubChem BioAssay AID485313",
  "about": "(National Center for Advancing Translational Sciences (NCATS), 2010)",
  "note": "Out of some 320,000 compounds screened, about 7,600 (2.4%) were called active. Another 3% or so got no clear call; they are omitted. The sample holds actives, similar compounds and a random draw of the others, so the mix is not that of the screen. Calls come from the whole dose curve; as a rule, active = well fitted activation curve with a large enough effect; inconclusive = small, poorly fitted or top-dose-only effect; inactive = no such curve, though single readings can be large or run the other way. Potency is the fitted concentration of half-maximal effect.",
  "data": [
    {"test": "qHTS Assay for NPC1 Promoter Activators; note: nearly all actives have a fitted effect of over 60% in size; for activation: % of control where 0% means no effect", "conditions": "Huh7 NPC1 promoter luciferase reporter, 24 h; series mostly up to 9.22 µM; activation: at the top concentration", "how_it_was_run": "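Luciferase expression driven by the NPC1 promoter was measured in stably transfected Huh7 cells after a 24 h compound incubation, using a luciferase reagent and a luminescence read.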", "values": [
      {"smiles": "CCCCN(C(=O)C1=NN(c2cc(C)ccc2C)C(=O)CC1)c1c(N)n(CCC)c(=O)[nH]c1=O", "activation": "-0.22% (inactive)"},
      {"smiles": "COc1ccc(NC(=O)CC2SC(N3CCCCC3)=NC2=O)cc1OC", "note": "(configuration not stated)", "activation": "-0.702% (inactive)"},
      {"smiles": "COc1cc(C(=O)NNC(=O)CN2C(=O)NC3(CCCC3)C2=O)cc(OC)c1OC", "activation": "0.54% (inactive)"},
      {"smiles": "CCN(CC)CCn1c2c(c(SCC(=O)Nc3nc4ccccc4s3)nc1=O)CCCC2", "activation": "0.104% (inactive)"},
      {"smiles": "CC(=O)Nc1ccc(S(=O)(=O)NC(C)C(=O)OCCOc2ccc(F)cc2)cc1", "note": "(configuration not stated)", "activation": "0.67% (inactive)"},
      {"smiles": "Brc1ccccc1C1N=C(c2ccccc2)NO1", "note": "(configuration not stated)", "Potency": "3.98 µM (active)"},
      {"smiles": "Cc1ccc(NC(=O)C2CC(c3ccc(F)cc3)=NO2)cc1", "note": "(configuration not stated)", "activation": "0.084% (inactive)"},
      {"smiles": "CCOC(=O)C1=C(COC(=O)[C@H](C)NS(=O)(=O)c2ccccc2F)NC(=O)NC1C", "note": "(some centres not stated)", "activation": "-0.719% (inactive)"},
      {"smiles": "Cc1ccc(-n2nc(C)c(C(=O)O)c2-n2cccc2)cc1", "activation": "-2.14% (inactive)"},
      {"smiles": "CCN(CC(=O)Nc1ccc(C)c(S(=O)(=O)N(C)C)c1)Cc1ccccc1", "activation": "7.28% (inactive)"},
      {"smiles": "CCN(CC)C(=O)c1sc2nc(-c3ccccc3)ccc2c1N", "Potency": "1.58 µM (active)"},
      {"smiles": "CN(C(=O)c1ccccn1)c1nnc(-c2ccccn2)s1", "Potency": "2.51 µM (active)"},
      {"smiles": "CC1CCCC(NC(=O)c2cc(S(=O)(=O)N3CCCCC3)ccc2Cl)C1C", "note": "(configuration not stated)", "activation": "-5.92% (inactive)"},
      {"smiles": "Cc1ccc(OCC(=O)Nc2ccccc2C(=O)NC2CC2)cc1", "activation": "0.788% (inactive)"},
      {"smiles": "COc1cccc(C(=O)NCCSc2ccc(Br)cc2)c1", "activation": "-7.75% (inactive)"},
      {"smiles": "CC(=O)c1ccccc1NC(=O)C1CC(=O)N(c2ccc3c(c2)OCCO3)C1", "note": "(configuration not stated)", "activation": "-3.76% (inactive)"},
      {"smiles": "COc1ccc(CCNC(=O)CCc2ccccc2O)cc1OC", "activation": "1.23% (inactive)"},
      {"smiles": "Cc1ccc(NC(=O)Cc2nc(COC(=O)C(C)NS(=O)(=O)c3ccc(C)cc3)cs2)cc1", "note": "(configuration not stated)", "activation": "4.04% (inactive)"},
      {"smiles": "CN(C(=O)COc1ncnc2c1cnn2-c1ccccc1)C1CCCCC1", "activation": "-0.359% (inactive)"},
      {"smiles": "CC(Sc1nnc(-c2cccs2)n1C1CC1)C(=O)NCC1CCCO1", "note": "(configuration not stated)", "activation": "-1.05% (inactive)"},
      {"smiles": "Clc1ccc(-c2ncc3ccccn23)c(Cl)c1", "activation": "-8.18% (inactive)"},
      {"smiles": "Cc1ccc(C(=O)CNc2ccc(F)cc2)cc1", "activation": "-1.15% (inactive)"},
      {"smiles": "Cc1cccc(C(=O)NCC(=O)OCC(=O)N(C)CC(=O)Nc2ccccc2Cl)c1", "activation": "1.73% (inactive)"},
      {"smiles": "Cc1cc(C)c(CN2CCN(C(=O)Cn3ccc(NC(=O)OCc4ccccc4)nc3=O)CC2)c(C)c1", "activation": "-15% (inactive)"},
      {"smiles": "CCCCc1ccc(NC(=O)CN2C(=O)NC(Cc3ccccc3)C2=O)cc1", "note": "(configuration not stated)", "activation": "-11% (inactive)"},
      {"smiles": "Cc1ccc(C(=O)NNC2=Nc3cc([N+](=O)[O-])ccc3OC2)cc1", "activation": "0.883% (inactive)"},
      {"smiles": "COc1cc(/C=N\\Nc2ccc([N+](=O)[O-])cn2)ccc1OCC(=O)O", "activation": "1.45% (inactive)"},
      {"smiles": "Cc1ccc2c(CN3CCN(S(=O)(=O)c4ccccc4C(F)(F)F)CC3)cc(=O)oc2c1", "activation": "-2.88% (inactive)"},
      {"smiles": "COc1cccc(NC(=O)COC(=O)/C=C/c2ccco2)c1", "activation": "1.54% (inactive)"},
      {"smiles": "O=C(c1ccc(F)cc1)n1cc(C(=S)N2CCOCC2)c2ccccc21", "activation": "1.36% (inactive)"},
      {"smiles": "O=c1c(-c2ccccc2)coc2cc(O)ccc12", "Potency": "3.16 µM (active)"},
      {"smiles": "CCc1ccc(NC(=O)Cn2nnc(C(=O)NCc3ccc4c(c3)OCO4)c2N)cc1", "activation": "0.519% (inactive)"},
      {"smiles": "COCCN1C(=O)C(=O)/C(=C(/O)c2ccc(S(=O)(=O)N3CCCCC3)cc2)C1c1ccc(OC)c(OC)c1", "note": "(configuration not stated)", "activation": "-1.34% (inactive)"},
      {"smiles": "O=C(Nc1ccccc1Cl)c1ccc2nsnc2c1", "Potency": "2.24 µM (active)"},
      {"smiles": "Cc1ccc(S(=O)(=O)CCC(=O)OCC(=O)NCCc2ccc(S(N)(=O)=O)cc2)cc1", "activation": "0.187% (inactive)"},
      {"smiles": "COc1ccccc1-n1cnc2cc(C(=O)NCC3CCCO3)ccc21", "note": "(configuration not stated)", "activation": "1.81% (inactive)"},
      {"smiles": "CCN(C(=O)COC(=O)Cc1c(F)cccc1Cl)c1c(N)n(Cc2ccccc2)c(=O)[nH]c1=O", "activation": "-0.302% (inactive)"},
      {"smiles": "C=CCNC(=O)c1ccc2c3n(nc2c1)-c1ccc(C)cc1CO3", "Potency": "0.501 µM (active)"},
      {"smiles": "O=C(COC(=O)Cc1ccc(Br)cc1)Nc1ccc(N2CCOCC2)cc1", "activation": "-1.47% (inactive)"},
      {"smiles": "O=C(Nc1ccc(Cl)cn1)c1ccc2c(c1)OCCO2", "Potency": "0.501 µM (active)"},
      {"smiles": "COc1ccc(CCNC(=O)COC(=O)c2cc(=O)c3ccccc3o2)cc1", "activation": "-3.16% (inactive)"},
      {"smiles": "O=C(CSc1nnc(Nc2ccccc2F)s1)NC1CCCC1", "activation": "4.95% (inactive)"},
      {"smiles": "O=C(CN1CCN(S(=O)(=O)/C=C/c2ccccc2)CC1)Nc1ccc(N2CCOCC2)cc1", "activation": "-4.53% (inactive)"},
      {"smiles": "COCCN(C(=O)CSCc1ccc(C)cc1)c1c(N)n(CC(C)C)c(=O)[nH]c1=O", "activation": "-2.34% (inactive)"},
      {"smiles": "CCNc1nc(NCC)nc(N/N=C/c2ccc(O)c(OC)c2)n1", "activation": "0.366% (inactive)"},
      {"smiles": "Cc1ccccc1OCC(=O)Nc1ccc2c(c1)ncn2C", "Potency": "6.31 µM (active)"},
      {"smiles": "CC(C)C(=O)Nc1ccc2oc(=O)ccc2c1", "activation": "-3.24% (inactive)"},
      {"smiles": "O=C(N/N=C/c1ccc([N+](=O)[O-])cc1)c1c[nH]c2ccccc12", "activation": "26.5% (inactive)"},
      {"smiles": "CC(=NCc1ccco1)c1c(C(F)(F)F)[nH]n(-c2nc3ccccc3s2)c1=O", "Potency": "2.24 µM (active)"},
      {"smiles": "CSc1ncccc1C(=O)Nc1nc2ccc(F)cc2s1", "Potency": "0.126 µM (active)"},
      {"smiles": "O=C(Nc1ccncc1)c1c(F)cccc1F", "activation": "16.4% (inactive)"},
      {"smiles": "Cc1ccc(OCCC(=O)Nc2ccc(S(=O)(=O)Nc3nccs3)cc2)cc1", "activation": "-1.05% (inactive)"},
      {"smiles": "Cc1ccnc(NC(=O)c2ccc(NC(=O)c3ccco3)cc2)c1", "Potency": "3.98 µM (active)"},
      {"smiles": "CC(C)C(NC(=O)c1c(F)cccc1F)C(=O)NCc1ccncc1", "note": "(configuration not stated)", "activation": "-0.474% (inactive)"},
      {"smiles": "NC(=O)c1cc2ccccc2o/c1=N/NC(=O)c1cccc(F)c1", "activation": "19.3% (inactive)"},
      {"smiles": "COc1ccc(CCCc2nnc(SCc3nc4ccccc4c(=O)[nH]3)n2C)cc1", "activation": "-4.67% (inactive)"},
      {"smiles": "c1ccc(-n2ncc3c2ncn2c(C4CCCCC4)nnc32)cc1", "Potency": "3.98 µM (active)"},
      {"smiles": "Cc1ccccc1C(=O)NC(=S)Nc1ccc(N2CCN(C(=O)c3ccccc3)CC2)cc1", "activation": "-5.56% (inactive)"},
      {"smiles": "Cc1ccc(C(=O)Oc2coc(CSc3nnc(NC(=O)c4cccs4)s3)cc2=O)cc1C", "activation": "6.97% (inactive)"},
      {"smiles": "C/C(=N\\NC(=S)Nc1ccc(C)cc1)c1cc2ccccc2o1", "activation": "-1.99% (inactive)"},
      {"smiles": "C=CCn1cc(-c2cccc(C(F)(F)F)c2)cc(C#N)c1=O", "activation": "1.99% (inactive)"},
      {"smiles": "Cc1ccc(C(=O)Nc2ccc(NC(=O)c3cccs3)cc2)c(C)c1", "activation": "-0.379% (inactive)"},
      {"smiles": "COc1ccccc1C(=O)NC(CCSC)C(=O)N1CCN(C(C)=O)CC1", "note": "(configuration not stated)", "activation": "1.51% (inactive)"},
      {"smiles": "CCN(CC)CCCNC(=O)COc1ccc2oc3c(c2c1)CCCC3", "activation": "-11.7% (inactive)"},
      {"smiles": "COc1ccc(CNC(=O)c2ccc(NS(=O)(=O)c3ccc4[nH]c(=O)[nH]c4c3)cc2)cc1OC", "activation": "0.755% (inactive)"},
      {"smiles": "Nc1nc(SCC(=O)Nc2ccc(Cl)c([N+](=O)[O-])c2)n[nH]1", "activation": "-0.898% (inactive)"},
      {"smiles": "COc1ccc(C2COC(=O)C2=N)c(NC(=O)c2ccccc2)c1", "note": "(configuration not stated)", "activation": "-2.74% (inactive)"}
    ]}
  ]
}
